Reference: PubChem BioAssay (NCI)
The panel holds about 79,000 compounds, 15% with a hit somewhere; the sample as a whole holds those more often. Active and inactive are the calls of the source. Rule as the data show it: active = growth inhibition above about 70%; inactive = the rest.

How the values were obtained:
[1] = NCI Yeast Anticancer Drug Screen. Data for the wt1 strain (AID 149);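 also: 0% = growth of vehicle-treated wt1 cultures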; conditions: S. cerevisiae wt1 strain (SPY 50644) growth inhibition, active compounds read high
Summary of the method: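 Measured: growth of wt1 yeast under compound versus vehicle treatment, reported as inhibition.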

[2] = NCI Yeast Anticancer Drug Screen. Data for the rad50EPP+ strain (AID 151);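 also: 0% = growth of vehicle-treated control cultures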; conditions: S. cerevisiae rad50 mutant strain, active compounds read high
Summary of the method: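 Measured: growth inhibition of rad50EPP+ yeast. Reference: vehicle-treated controls. Screen uses strains with defined genetic alterations in DNA damage repair or cell cycle control.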

[3] = NCI Yeast Anticancer Drug Screen. Data for the mgt1 strain (AID 153); conditions: S. cerevisiae mgt1 mutant growth inhibition, active compounds read high
Summary of the method: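 Compounds were applied to mgt1 mutant yeast, and growth was then compared against vehicle-treated control cultures to give percent inhibition.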

[4] = NCI Yeast Anticancer Drug Screen. Data for the rad50 strain (AID 155);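 also: 0% = growth of vehicle-only cultures of the same strain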; conditions: S. cerevisiae rad50 strain growth inhibition, active compounds read high
Summary of the method: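 Growth of the mutant yeast was measured after compound exposure and referenced to vehicle-treated cultures.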

[5] = NCI Yeast Anticancer Drug Screen. Data for the mec2-1 strain (AID 157); conditions: S. cerevisiae mec2-1 strain, active compounds read high
Summary of the method: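 Compounds were applied to mec2-1 yeast cells. Their growth was then compared with that of vehicle-treated cultures to give growth inhibition.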

[6] = NCI Yeast Anticancer Drug Screen. Data for the rad14 strain (AID 159);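 also: 0% = growth of vehicle-treated control cultures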; conditions: S. cerevisiae rad14 strain growth inhibition, active compounds read high
Summary of the method: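 Here, inhibition of yeast growth was measured after compound exposure, using a strain with a genetic defect in DNA damage repair and vehicle-treated cultures as the reference.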

[7] = NCI Yeast Anticancer Drug Screen. Data for the sgs1 mgt1 strain (AID 161);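 also: 0% = growth of cultures given vehicle only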; conditions: S. cerevisiae sgs1 mgt1 strain, active compounds read high
Summary of the method: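 This yeast growth screen uses a strain with defined DNA-repair lesions; compound-treated growth is compared with vehicle-treated growth.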

[8] = NCI Yeast Anticancer Drug Screen. Data for the CLN2oe strain (AID 163);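 also: 0% = growth of vehicle-only control cultures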; conditions: S. cerevisiae CLN2oe strain, active compounds read high
Summary of the method: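 Cells of an engineered yeast line with disturbed cell-cycle regulation are treated with compound. Inhibition of growth is then calculated relative to the vehicle-treated reference.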

[9] = NCI Yeast Anticancer Drug Screen. Data for the cln2 rad14 strain (AID 165);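 also: 0% = growth equal to vehicle treated cultures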; conditions: S. cerevisiae cln2 rad14 strain, active compounds read high
Summary of the method: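 Strain: cln2 rad14 yeast, altered in cell cycle control and DNA damage repair. Read-out: growth inhibition vs vehicle.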

[10] = NCI Yeast Anticancer Drug Screen. Data for the bub3 strain (AID 167); conditions: S. cerevisiae bub3 mutant strain, active compounds read high
Summary of the method: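 Whole-cell yeast assay. The mutant strain was incubated with compounds, and growth inhibition was determined by comparison with vehicle-treated cells.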

[11] = NCI Yeast Anticancer Drug Screen. Data for the wt2 strain (AID 169);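 also: 0% = growth of vehicle-treated yeast cultures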; conditions: S. cerevisiae wt2 strain growth inhibition, active compounds read high
Summary of the method: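 Growth of compound-treated yeast is measured and expressed as inhibition relative to vehicle-only controls.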

[12] = NCI Yeast Anticancer Drug Screen. Data for the mlh1 strain (AID 171);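 also: 0% = growth of vehicle-treated control cultures of the same strain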; conditions: S. cerevisiae mlh1 strain growth inhibition, active compounds read high
Summary of the method: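 Test agents were incubated with yeast bearing a defined DNA damage repair or cell cycle control alteration; values are growth inhibition normalised to vehicle-treated cultures.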

[13] = NCI Yeast Anticancer Drug Screen. Data for the sgs1 strain (AID 173);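 also: 0% = growth of vehicle-only control cultures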; conditions: S. cerevisiae sgs1 mutant, active compounds read high
Summary of the method: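 Strain with an altered DNA repair or cell cycle pathway exposed to compound. Growth then measured. Value = inhibition versus vehicle control.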

[14] = NCI Yeast Anticancer Drug Screen. Data for the mlh1 rad18 strain (AID 175); conditions: S. cerevisiae mlh1 rad18 strain growth inhibition, active compounds read high
Summary of the method: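 A repair-deficient yeast strain is exposed to test compound, and growth is scored relative to vehicle-treated controls.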

[15] = NCI Yeast Anticancer Drug Screen. Data for the rad18 strain (AID 177); conditions: S. cerevisiae rad18 mutant growth inhibition, active compounds read high
Summary of the method: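 DNA-repair-defective yeast; compound treatment; growth inhibition scored against vehicle.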

[16] = at 5.0 µM (retest, dose inferred, filed as 0.5)
[17] = at 50.0 µM (retest, dose inferred, filed as 5.0)

Measured: growth inhibition

CCCCCCCCC/C=C/C=C/C(=O)NCC(=O)NC1C(O)C(O)C(Nc2ncnc3nc[nH]c23)OC1C(O)CO (stereo unspecified)
inactive: [1]; at 1.2 µM -41% | [1]; at 3.7 µM -23% | [1]; at 11.0 µM -27% | [1]; at 33.0 µM 33% | [1]; at 100.0 µM 20% | [2]; at 1.2 µM -19% | [2]; at 3.7 µM -17% | [2]; at 11.0 µM -15% | [2]; at 33.0 µM -36% | [2]; at 100.0 µM -48% | [3]; at 1.2 µM -33% | [3]; at 3.7 µM -22% | [3]; at 11.0 µM -14% | [3]; at 33.0 µM 43% | [3]; at 100.0 µM 39% | [4]; at 1.2 µM -53% | [4]; at 3.7 µM -47% | [4]; [16] 47% | [4]; at 11.0 µM -52% | [4]; at 33.0 µM -75% | [4]; at 50.0 µM 16.9% | [4]; at 100.0 µM -24% | [5]; at 1.2 µM -61% | [5]; at 3.7 µM -30% | [5]; [16] 9% | [5]; at 11.0 µM 14% | [5]; at 33.0 µM -11% | [5]; [17] 43% | [5]; at 50.0 µM 6.95% | [5]; at 100.0 µM -27% | [6]; at 1.2 µM -17% | [6]; at 3.7 µM -5% | [6]; at 11.0 µM -8% | [6]; at 33.0 µM 8% | [6]; at 100.0 µM 51% | [7]; [16] 2% | [7]; [17] -55% | [7]; at 50.0 µM 69.2% | [8]; at 1.2 µM 4% | [8]; at 3.7 µM 8% | [8]; at 11.0 µM 11% | [8]; at 33.0 µM 18% | [8]; at 100.0 µM -11% | [9]; [16] -1% | [9]; [17] -13% | [9]; at 50.0 µM 10.8% | [10]; at 1.2 µM -64% | [10]; at 3.7 µM -38% | [10]; [16] 5% | [10]; at 11.0 µM -58% | [10]; at 33.0 µM 5% | [10]; [17] -16% | [10]; at 50.0 µM 24.9% | [10]; at 100.0 µM 3% | [11]; at 1.2 µM 7% | [11]; at 3.7 µM 24% | [11]; at 11.0 µM 53% | [11]; at 33.0 µM 61% | [11]; at 100.0 µM 56% | [12]; at 1.2 µM -44% | [12]; at 3.7 µM -38% | [12]; at 11.0 µM -50% | [12]; at 33.0 µM 18% | [12]; at 100.0 µM -29% | [13]; at 1.2 µM -21% | [13]; at 3.7 µM 8% | [13]; at 11.0 µM 14% | [13]; at 33.0 µM 65% | [13]; at 100.0 µM 59% | [14]; [16] 20% | [14]; [17] 41% | [14]; at 50.0 µM 49.4% | [15]; at 1.2 µM -7% | [15]; at 3.7 µM 7% | [15]; at 11.0 µM 21% | [15]; at 33.0 µM 53% | [15]; at 100.0 µM 48%
active: [4]; [17] 83%

Cn1c(N)nc(-c2ccc(Cl)cc2)c1SSc1c(-c2ccc(Cl)cc2)nc(N)n1C
inactive: [1]; at 1.2 µM 2% | [1]; at 3.7 µM 4% | [1]; at 11.0 µM 16% | [1]; at 33.0 µM 44% | [2]; at 1.2 µM -6% | [2]; at 3.7 µM 9% | [2]; at 11.0 µM 53% | [3]; at 1.2 µM -2% | [3]; at 3.7 µM 0% | [3]; at 11.0 µM 13% | [4]; at 1.2 µM -9% | [4]; at 3.7 µM -17% | [4]; [16] -13% | [4]; at 11.0 µM 6% | [4]; [17] 15% | [5]; at 1.2 µM -1% | [5]; at 3.7 µM 3% | [5]; [16] -15% | [5]; at 11.0 µM 30% | [5]; [17] 13% | [6]; at 1.2 µM -1% | [6]; at 3.7 µM -1% | [6]; at 11.0 µM 10% | [6]; at 33.0 µM 53% | [7]; [16] -12% | [7]; [17] 6% | [8]; at 1.2 µM -8% | [8]; at 3.7 µM -2% | [8]; at 11.0 µM 5% | [8]; at 33.0 µM 63% | [9]; [16] 37% | [9]; [17] -3% | [10]; at 1.2 µM -4% | [10]; at 3.7 µM -2% | [10]; [16] -4% | [10]; at 11.0 µM 21% | [11]; at 1.2 µM -1% | [11]; at 3.7 µM 1% | [11]; at 11.0 µM 20% | [12]; at 1.2 µM 0% | [12]; at 3.7 µM 3% | [12]; at 11.0 µM 23% | [13]; at 1.2 µM 0% | [13]; at 3.7 µM 6% | [13]; at 11.0 µM 28% | [14]; [16] -5% | [14]; [17] 24% | [15]; at 1.2 µM -3% | [15]; at 3.7 µM -1% | [15]; at 11.0 µM 34%
active: [1]; at 100.0 µM 94% | [2]; at 33.0 µM 84% | [2]; at 100.0 µM 97% | [3]; at 33.0 µM 71% | [3]; at 100.0 µM 98% | [4]; at 33.0 µM 73% | [4]; at 50.0 µM 95.5% | [4]; at 100.0 µM 97% | [5]; at 33.0 µM 75% | [5]; at 50.0 µM 93.1% | [5]; at 100.0 µM 97% | [6]; at 100.0 µM 97% | [7]; at 50.0 µM 94.8% | [8]; at 100.0 µM 97% | [9]; at 50.0 µM 92% | [10]; at 33.0 µM 82% | [10]; [17] 93% | [10]; at 50.0 µM 94.9% | [10]; at 100.0 µM 97% | [11]; at 33.0 µM 71% | [11]; at 100.0 µM 99% | [12]; at 33.0 µM 82% | [12]; at 100.0 µM 98% | [13]; at 33.0 µM 85% | [13]; at 100.0 µM 98% | [14]; at 50.0 µM 97.8% | [15]; at 33.0 µM 88% | [15]; at 100.0 µM 94%
